18 sequences from the OligoGym collection can be followed below.
Further: reference of the scale not given here.

The first test concerns the target SSX3. As to the kind of experiment: pooled miR-30 sensor sort-seq; sequence = guide strand. To be noted: shRNA.
As for TTGTATCTTCTCTGGTATTTGA, the sensor-assay potency score (higher = more potent) is -1.1.
Still for that read-out and setting: to ATATCATGTTAATCTTCTCAGA belongs -1.24.
Same read-out and setting: the result for TTCTCCGAGACTTTCATCTTTT reads -0.696.
Same read-out and setting: the result for TTTGGGTCCAGATATCATGTTA reads -0.75; that for TATCATGTTAATCTTCTCAGAG, -0.0343; that for TATTACGCATGAAAGATGGGAG, 0.05.

In another test the target is SSX4B. Described as above. To be noted: shRNA.
TGTCTTGTTAATCTTCTCCAAG: the sensor-assay potency score (higher = more potent) was -1.4.
With TAATCTTCTCCAAGGTACTTGG, the sensor-assay potency score (higher = more potent) was -0.322.
In the case of ATTCCTGTGGTTTCGATCGTTA, the sensor-assay potency score (higher = more potent) was -0.284.
Still for that read-out and setting: the result for TGATATTTGAGCATCATCCCTG reads 0.125; that for TTTAGTCATGACCTCATAGTTT, -0.792.
For TTTAGCTTCATATACACATAGA, the sensor-assay potency score (higher = more potent) is -0.61.
On the same count and under the same terms, the result for TTGTTAATCTTCTCCAAGGTAC reads -0.679; that for TCTCTGATATTTGAGCATCATC, -2.01; that for TTAGTCATGACCTCATAGTTTA, -0.622.
Regarding AACCATTTTCTTCCTCTGCTGG, the sensor-assay potency score (higher = more potent) is -0.606.
On the same count and under the same terms, the result for TTAATCTTCTCCAAGGTACTTG reads 0.0289; that for TTCATAAACCACCAGCTGCTTT, -1.07.
